Experimental findings from PubChem BioAssay (NCI) are described below.

Molecules are shown by their SMILES. Several values for one entry are separate records, joined by “and”; a condition that tells them apart may be missing. Equal entries are not always repeated. This is part of a sample that, as a whole, favours compounds with a hit. Of some 83,000 tested, about 20% had one in any assay.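 Interpretation: 100, growth as untreated; towards 0, rising growth inhibition; 0, no net growth; 0 to -100, cell death. Compounds scoring below 10 were considered active.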 Activity calls are given as the source filed them.

Among the test systems are SR leukemia; RPMI-8226 leukemia; OVCAR-8 ovarian; OVCAR-5 ovarian; OVCAR-4 ovarian; SK-OV-3 ovarian; IGROV1 ovarian; OVCAR-3 ovarian; HS 578T breast; NCI/ADR-RES ovarian.
What all share (assay): NCI-60 one-dose screen, 48 h (100 = growth as untreated, 0 = no growth, -100 = all killed)
Conditions in all cases: 10 µM unless noted

Turning to `Cc1ccc(Cc2cnc(NC(=O)c3cc(C)oc3C)s2)cc1`, the growth with SR leukemia was 29.7% (inactive); in the assay on RPMI-8226 leukemia it was 73.6% (inactive); with OVCAR-8 ovarian it was 87.7% (inactive); in the assay with OVCAR-5 ovarian, 67.6% (inactive); with OVCAR-4 ovarian, 70.2% (inactive); in the assay on SK-OV-3 ovarian, 84.3% (inactive). Further, the growth in the assay with IGROV1 ovarian was 62% (inactive); in the assay on OVCAR-3 ovarian, 81.4% (inactive); with HS 578T breast, 82.9% (inactive); with NCI/ADR-RES ovarian it was 67.4% (inactive).

As to `C#CCn1cnc2cnc(Nc3cccc(NC(=O)CCl)c3)nc21`, the growth in the assay with SR leukemia is 1.67% [6.25 µM] (active); in the assay with RPMI-8226 leukemia, -14.9% [6.25 µM] (active); in the assay on OVCAR-8 ovarian, 8.6% [6.25 µM] (active); in the assay on OVCAR-5 ovarian it was 14.8% [6.25 µM] (inactive); with OVCAR-4 ovarian, 13% [6.25 µM] (inactive); in the assay on SK-OV-3 ovarian, 15.3% [6.25 µM] (inactive). In addition, the growth in the assay with IGROV1 ovarian is -38.1% [6.25 µM] (active); in the assay on OVCAR-3 ovarian it was -44.9% [6.25 µM] (active); with HS 578T breast, 10.4% [6.25 µM] (inactive); in the assay with NCI/ADR-RES ovarian, 2.34% [6.25 µM] (active).

On to `CCN(C(=O)N1CCN(c2cc3c(cc2F)c(=O)c(C(=O)O)cn3C2CC2)CC1)c1nc(-c2ccccc2)cs1`, for which the growth is 10% (inactive) in the assay with SR leukemia; 12.5% (inactive) with RPMI-8226 leukemia; 30.2% (inactive) with OVCAR-8 ovarian; 35.7% (inactive) in the assay on OVCAR-5 ovarian; 55.5% (inactive) in the assay with OVCAR-4 ovarian; 63.8% (inactive) with SK-OV-3 ovarian. Further, the growth is 12.5% (inactive) in the assay on IGROV1 ovarian, 15.9% (inactive) in the assay on OVCAR-3 ovarian, 18.2% (inactive) in the assay with HS 578T breast and 22.4% (inactive) with NCI/ADR-RES ovarian.

On to `O=C(/C=C/c1ccc([N+](=O)[O-])cc1)c1ccccc1`, for which the growth was 7.6% (active) with SR leukemia; 41.6% (inactive) in the assay with RPMI-8226 leukemia; 98.3% (inactive) in the assay with OVCAR-8 ovarian; 106% (inactive) in the assay on OVCAR-5 ovarian; 98.1% (inactive) in the assay on OVCAR-4 ovarian; 92.5% (inactive) in the assay on SK-OV-3 ovarian. Besides, the growth is 87.3% (inactive) in the assay on IGROV1 ovarian, 99.6% (inactive) with OVCAR-3 ovarian, 93.2% (inactive) in the assay on HS 578T breast and 103% (inactive) with NCI/ADR-RES ovarian.

With `c1ccc(-c2cc(-c3cc(-c4ccccc4)on3)no2)cc1`, the growth in the assay with SR leukemia was 61.6% (inactive); in the assay with RPMI-8226 leukemia, 88.1% (inactive); in the assay on OVCAR-8 ovarian, 74.6% (inactive); in the assay on OVCAR-5 ovarian, 77.1% (inactive); with OVCAR-4 ovarian, 96.7% (inactive); with SK-OV-3 ovarian it was 109% (inactive). Moreover, the growth is 63.6% (inactive) in the assay on IGROV1 ovarian, 127% (inactive) in the assay on OVCAR-3 ovarian, 116% (inactive) with HS 578T breast and 69.7% (inactive) in the assay with NCI/ADR-RES ovarian.

For `CCCc1cc(C(N)=S)ccn1`, the growth in the assay with SR leukemia was 104% (inactive); in the assay with RPMI-8226 leukemia it was 120% (inactive); in the assay on OVCAR-8 ovarian it was 99.3% (inactive); in the assay with OVCAR-5 ovarian it was 105% (inactive); with OVCAR-4 ovarian, 110% (inactive); with SK-OV-3 ovarian, 100% (inactive). Moreover, the growth is 105% (inactive) in the assay on IGROV1 ovarian, 115% (inactive) with OVCAR-3 ovarian, 125% (inactive) with HS 578T breast and 87.8% (inactive) in the assay on NCI/ADR-RES ovarian.

Consider `CN1CCN(c2ccc(/C=C/C(=O)c3ccc(O)cc3)cc2)CC1`, for which the growth in the assay on SR leukemia is 101% (inactive); with RPMI-8226 leukemia, 102% (inactive); with OVCAR-8 ovarian, 95.9% (inactive); in the assay on OVCAR-5 ovarian it was 98.1% (inactive); in the assay with OVCAR-4 ovarian, 89.5% (inactive); in the assay on SK-OV-3 ovarian it was 105% (inactive). Further, the growth was 105% (inactive) in the assay on IGROV1 ovarian, 106% (inactive) in the assay with OVCAR-3 ovarian, 95.7% (inactive) with HS 578T breast and 99.9% (inactive) in the assay with NCI/ADR-RES ovarian.

On to `CN(C)c1ccc2nc3ccc(=O)cc-3sc2c1`, for which the growth in the assay with SR leukemia was 7.73% (active) and 17.9% (inactive); with RPMI-8226 leukemia, 12.8% (inactive) and 13.8% (inactive); in the assay on OVCAR-8 ovarian it was 28.1% (inactive) and 6.61% (active); in the assay with OVCAR-5 ovarian, 86.6% (inactive) and 88.5% (inactive); in the assay on OVCAR-4 ovarian, 2.9% (active); in the assay with SK-OV-3 ovarian, 81.7% (inactive) and 93.7% (inactive). Besides, the growth in the assay with IGROV1 ovarian is 50.2% (inactive) and 57.1% (inactive); in the assay with OVCAR-3 ovarian, -7.17% (active) and -6.79% (active); in the assay with HS 578T breast, 79.4% (inactive) and 79.2% (inactive); with NCI/ADR-RES ovarian it was 14.7% (inactive) and 46.2% (inactive).

For the compound `C=C(C)[C@@H]1CC[C@]2(C(=O)N3CCN(C)CC3)CC[C@]3(C)[C@H](CC[C@@H]4[C@@]5(C)CC(CCCNC(C)=O)(CCCNC(C)=O)[C@H](OC(C)=O)C(C)(C)[C@@H]5CC[C@]43C)[C@@H]12`, the growth was 76.2% (inactive) in the assay with SR leukemia; 75.5% (inactive) in the assay on RPMI-8226 leukemia; 106% (inactive) in the assay with OVCAR-8 ovarian; 102% (inactive) in the assay with OVCAR-5 ovarian; 111% (inactive) in the assay on OVCAR-4 ovarian; 102% (inactive) with SK-OV-3 ovarian. The growth is 102% (inactive) in the assay on IGROV1 ovarian, 104% (inactive) in the assay on OVCAR-3 ovarian, 96.6% (inactive) in the assay with HS 578T breast and 98.7% (inactive) with NCI/ADR-RES ovarian.

For `Cc1[nH]c(C(=O)Nc2nc3ccc(NC(=O)CCN)cc3s2)c(Cl)c1Cl`, the growth with SR leukemia is 6.56% (active); with RPMI-8226 leukemia, 78.4% (inactive); in the assay on OVCAR-8 ovarian, 56.1% (inactive); with OVCAR-5 ovarian, 92.5% (inactive); in the assay with OVCAR-4 ovarian, 44.8% (inactive); with SK-OV-3 ovarian it was 107% (inactive). The growth is 68.4% (inactive) in the assay with IGROV1 ovarian, 77.3% (inactive) in the assay on OVCAR-3 ovarian, 90.8% (inactive) with HS 578T breast and 58.4% (inactive) in the assay on NCI/ADR-RES ovarian.

With `N#CC1C(=O)c2ccccc2C1c1ccccc1` (stereo not given), the growth is 85.1% (inactive) and 106% (inactive) in the assay on SR leukemia; 111% (inactive) and 102% (inactive) in the assay with RPMI-8226 leukemia; 96.9% (inactive) and 97.3% (inactive) in the assay with OVCAR-8 ovarian; 110% (inactive) and 104% (inactive) in the assay with OVCAR-5 ovarian; 99.5% (inactive) and 99.2% (inactive) in the assay on OVCAR-4 ovarian; 105% (inactive) and 114% (inactive) in the assay on SK-OV-3 ovarian. Also, the growth in the assay with IGROV1 ovarian is 100% (inactive) and 110% (inactive); with OVCAR-3 ovarian, 84.9% (inactive) and 107% (inactive); with HS 578T breast it was 116% (inactive) and 105% (inactive); with NCI/ADR-RES ovarian, 108% (inactive) and 107% (inactive).
